Screening results from PubChem.
Shiga inhibitor: A qHTS for Small Molecule Inhibitors of Shiga Toxin | Vero cells, Shiga toxin protein synthesis inhibition reporter | AID 2315, 2010 | actives 9.2% (n = 290,000) | inhibition, % at 38.7 µM; in the data active means inhibition mostly above about 28%, no sharp cut-off; inactive means mostly below about 43%
Cycloheximide cs: Cycloheximide Counterscreen for Small Molecule Inhibitors of Shiga Toxin; cell reporter, cycloheximide protein synthesis inhibition counterscreen; max response, %; actives 12% (n = 300,000); AID 2314, 2010; in the data active means max response mostly above about 13%, no sharp cut-off; inactive means mostly below about 14%; further: read at 38.3 µM for the half of the compounds with a filed dose
NS1 function inh: qHTS Assay for Inhibitors of Influenza NS1 Protein Function; AID 2326, 2010; Potency, µM (highest dose often 46.1 µM); actives 0.4% (n = 270,000); further: actives are rising curves; nearly all actives have a fitted effect of over 50% in size
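Compounds were scored for reversing the slow growth caused by influenza A NS1 in S. cerevisiae, measured by optical density at 600 nm. Assay medium contained 2% galactose at pH 6.0; NS1-free yeast of the same strain were the positive control.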
Pf growth 48h: Primary qHTS for delayed death inhibitors of the malarial parasite plastid, 48 hour incubation; AID 504832, 2011; actives 5.9% (n = 310,000); P. falciparum luciferase growth in erythrocytes, 48 h; Potency, µM (top dose mostly 28.7 µM), usual class: inhibitors; active means well fitted inhibition curve with a large enough effect; inconclusive means small, poorly fitted or top-dose-only effect, or another doubt; inactive means no such curve, though single readings can be large or run the other way
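Compounds are pin-transferred into medium, infected erythrocytes (2% hematocrit, 0.1% parasitemia final) are added, and plates sit one parasite generation at 37 C in 5% CO2. Detection reagent is then added and luminescence measured.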
SARS PLP yeast: qHTS of Yeast-based Assay for SARS-CoV PLP; S. cerevisiae expressing SARS-CoV PLpro, growth rescue; Potency, µM (doses to about 32.9 µM), hits mostly activators; actives 0.19% (n = 330,000); AID 485353, 2010; further: nearly all actives have a fitted effect of over 55% in size
Pf growth 96h: Primary qHTS for delayed death inhibitors of the malarial parasite plastid, 96 hour incubation; P. falciparum luciferase reporter growth, 96 h; Potency, µM (highest dose often 28.7 µM), actives largely listed as inhibitors; actives 6.9% (n = 320,000); AID 504834, 2011; active means well fitted inhibition curve with a large enough effect; inconclusive means small, poorly fitted or top-dose-only effect, or another doubt; inactive means no such curve, though single readings can be large or run the other way
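P. falciparum expressing integrated firefly luciferase, in erythrocytes at 2% hematocrit, 0.05% parasitemia, incubated with compounds 96 h at 37 C, 5% CO2. Growth inhibition read as loss of luminescence; two-generation exposure targets delayed-death apicoplast inhibitors.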
Hits are given with their value; - = inactive; ? = inconclusive; . = no result given; [ ] = dose if it differs, or a comment. This is a sample that favours compounds with a hit; in the whole collection about 21% have one here. Unless noted, the call rests on the fitted dose curve.

SMILES | Shiga inhibitor | Cycloheximide cs | NS1 function inh | Pf growth 48h | SARS PLP yeast | Pf growth 96h
COc1ccc(CN2c3cc(S(=O)(=O)N4CCOCC4)ccc3N3CCCC32)cc1 (stereo not drawn) | - | - | - | . | -[6.58 µM] | 8.28µM
Cc1ccc(C2C3=C(CC(C)(C)CC3=O)N=C3c4ccccc4C(=O)C32)cc1 (stereo not drawn) | - | - | ? | 8.28µM | - | -
CC(=O)Nc1ccc(NC(=O)CSc2nc3ccccc3o2)cc1 | 115 | 17 | - | - | - | -
COc1cccc(-n2c(SCC(N)=O)nnc2-c2c[nH]c3ccccc23)c1 | - | - | - | . | - | 12µM
CC(CN1CCOCC1)OC(=O)c1ccccc1Br (stereo not drawn) | - | 24.8 | - | - | - | .
N/N=C1\CCCc2nonc21 | - | - | - | - | - | ?
COC(=O)N1C(=O)[C@@](c2ccccc2)(C2CCCC2)N1C(=O)OC | - | 18 | - | - | . | -
CCOC(=O)c1c(N2C(=O)CC(Sc3ccccc3C(=O)O)C2=O)sc(C)c1C (stereo not drawn) | - | - | - | 2.33µM | - | -
COc1cccc(C(=O)NCC(=O)OCC(=O)c2ccccc2)c1 | 83.1 | 29.0 | - | - | - | -
COCCn1cnnc1SCC(=O)c1ccc(S(=O)(=O)N2CCCC2)cc1 | - | - | - | . | - | -
OCC(O)CS (stereo not drawn) | . | . | . | - | . | -
Cc1cnc(C(=O)OC(C(=O)c2ccccc2)c2ccccc2)cn1 (stereo not drawn) | . | . | . | - | - | ?
Cc1cc(NC(=O)CC(C)C)c(=O)n(Cc2ccccc2F)c1 | . | - | - | - | - | -
CC(C)(C)C(=O)Nc1nc2c(c(=O)[nH]1)CCCC2 | - | - | . | 9.28µM | - | -
Cc1ccc(NC(=O)CN(C)C(=O)COc2ccccc2-c2ccccc2)cc1 | . | . | . | . | - | .
CCOC(=O)Cc1csc(NC(=O)c2cc3c(s2)CCCC3)n1 | - | - | - | . | - | -
COc1ccc(OC)c(-n2c(SC)nnc2-c2c[nH]c3ccccc23)c1 | - | - | - | . | - | 4.1µM
Cc1noc(C)c1CSCC(=O)Nc1cccc(C(F)(F)F)c1 | . | . | . | . | - | .
O=C(Cn1c(=O)oc2cc(S(=O)(=O)N3CCCC3)ccc21)NCc1ccccn1 | - | - | - | - | - | ?
O=C(CCc1ccccc1O)N/N=C/c1ccc(Sc2cccc3cccnc23)o1 | - | - | - | . | - | 3.7µM
O=C(Cn1nnc(-c2ccccc2)n1)N/N=C/c1ccco1 | - | - | . | - | - | -
CCCCCC(=O)N[C@@H](c1ccccc1)[C@@H](O)C(=O)O[C@H]1C[C@@]2(O)[C@@H](OC(=O)c3ccccc3)C3[C@](C)(C(=O)[C@H](OC(C)=O)C(=C1C)C2(C)C)[C@@H](O)C[C@H]1OC[C@@]31OC(C)=O (stereo partly drawn) | - | - | - | ? | - | ?
CCC1(c2ccccc2)NC(=O)N(CC(=O)Nc2cc(S(=O)(=O)N3CCCCC3)ccc2N(C)C)C1=O (stereo not drawn) | . | . | . | ? | - | ?
Cc1nc2ccc(NC(=O)COc3ccccc3[N+](=O)[O-])cc2s1 | - | - | . | - | - | -
CCN1C(=NCc2ccco2)N[C@@H](c2cccc(C(F)(F)F)c2)C(C(=O)OC)=C1C | - | - | - | ? | - | -
SMILES | Shiga inhibitor | Cycloheximide cs | NS1 function inh | Pf growth 48h | SARS PLP yeast | Pf growth 96h
CCC(=O)Nc1nc2c(c(=O)[nH]1)CCCC2 | - | - | . | - | - | ?
CCCCCCn1c(=O)c(C(=O)Nc2cnccn2)c(O)c2ccccc21 | - | - | - | 2.62µM | - | ?
Cc1ccc(-c2cc(-c3ccc(C)cc3)[n+](-c3ccc(C(=O)[O-])cc3)c(-c3ccc(C)cc3)c2)cc1 | . | . | . | 3.7µM | - | ?
CCN(CC)S(=O)(=O)c1ccc(C(=O)Nc2ccc(C(F)(F)F)n(C)c2=O)cc1 | - | - | - | - | - | -
O=C(N/N=C/c1cccc(O)c1)c1ccc(COc2cccc3cccnc23)cc1 | 34.5 | 21.0 | . | - | - | ?
Cc1nn(-c2ccccc2)c(C)c1C(=O)NCCc1ccccc1 | 74 | 33 | - | - | - | -
N/C(=N\OC(=O)c1ccc2ccccc2c1)c1ccncc1 | 117.5 | 37.3 | - | ? | - | -
CCOc1ccc(NC(=O)CN2C(=O)NC3(CCCC3)C2=O)cc1S(=O)(=O)N1CCCCC1 | . | . | . | - | - | -
O=C(OCc1nnc(-c2ccc(Cl)cc2)o1)C12CC3CC(CC(O)(C3)C1)C2 | 118.3 | 38.8 | . | - | - | -
C[C@@]12CCC3[C@@](CCC4[C@@]3(C)CCC[C@@]4(C)C(=O)N3CCCCC3)(CC1=O)C2 (stereo partly drawn) | . | . | . | - | - | -
N/C(=N\NC(=O)c1ccccc1)c1cc2ccccc2oc1=O | - | - | . | - | - | -
CC1CCN(S(=O)(=O)c2cc3c4c(c2)C(C)C(=O)N4CCC3)CC1 (stereo not drawn) | - | - | - | - | - | ?
CCOC(=O)c1cc2c(nc1N)CC(C)(C)OC2 | - | - | - | - | - | ?
COc1ccc(C2c3ccc(O)cc3Oc3ncn4nc(-c5ccccn5)nc4c32)cc1OC (stereo not drawn) | - | - | - | 10.4µM | - | -
CCOc1ccccc1/C=C/c1onc(C)c1S(=O)(=O)N1CCC(C(=O)N(CC)CC)CC1 | - | - | - | 10.4µM | - | -
CC(C)N1CC=C(c2c[nH]c3ccccc23)CC1 | - | - | - | 1.04µM | - | ?
CC(C)c1nnc(NC(=O)COc2ccccc2[N+](=O)[O-])s1 | 96 | 20 | - | - | - | -
COc1ccc(COc2cccnc2N)cc1 | 56 | 35 | - | - | - | -
CCCCOCCCn1c(N)c(C(=O)OC(C)COC)c2nc3ccccc3nc21 (stereo not drawn) | - | - | - | 4.65µM | - | ?
CC1(C)CC(NC(=O)c2cc(S(=O)(=O)N3CCCCC3)ccc2Cl)CC(C)(C)N1 | - | - | - | - | - | -
O=C(NCCc1nc2ccccc2n1CCOc1ccc(Cl)cc1)C1CCCCC1 | - | - | . | . | . | .
Cc1ccc(C(=O)Nc2ccc(C(F)(F)F)n(C)c2=O)cc1 | 87 | 45 | - | - | - | -
Cc1c(Cl)c(C(=O)NNC(=S)Nc2ccccc2)nn1C | 64.4 | 31.2 | - | - | - | .
Cc1ccc(-c2cc(Cc3ccncc3)c(=O)[nH]n2)cc1 | - | 11 | - | - | - | -
CCCCCn1c(=O)c(C(=O)NCc2ccncc2)c(O)c2ccccc21 | - | - | - | 1.65µM | - | -
Cc1nnsc1C(=O)Nc1ccc(Cl)cc1 | - | - | - | - | - | -
COc1ccccc1/C=C\C(=O)NCC(=O)N/N=C(\C)Cc1ccccc1 | - | - | - | - | - | -
